The values below come from PubChem BioAssay.

This assay deals with Sam68 (KHDRBS1). Briefly: Sam68 small-molecule binders, primary screen, biochemical, small-molecule microarray, 635 nm fluorescence (AID 1125).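 Also: score merges 667 nm channel intensity with signal to noise over triplicate slides.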 The settings on record: small-molecule microarray binding, higher = more signal.
Turning to `COCCOC(=O)N1C(=O)[C@@]2(c3cc(C#Cc4ccc(OC)cc4)ccc31)[C@H](C(=O)N1CCCCCCC1)[C@H]1C(=O)O[C@H](c3ccccc3)[C@H](c3ccccc3)N1[C@@H]2c1ccc(O)cc1`, the composite z-score amounted to 1.15.
On to `C#CCNC(=O)[C@H](Cc1ccccc1)NC(=O)[C@@H](N=[N+]=[N-])C(C)C`, for which the composite z-score came to 1.01.
Compound `COc1c(C)cc(-c2cc3c(c(-c4ccccc4)n2)[Si](C(C)C)(C(C)C)OC3)cc1C` registered a composite z-score of -0.5.
Under `CN(C)CCCCNC(=O)[C@H]1C[C@H]2C(=O)N[C@@H](CCCCN(C)C)C(=O)N2[C@H]1c1cccc(OCCO)c1` stands 1.31; under `COC(=O)C1(Cc2ccccc2)C=C2C(=C(C(C)C)C(=O)C2C)CN1` (stereo not given), -1.52.
With `[N-]=[N+]=NCc1ccccc1C[C@@]1(C(N)=O)N=C(c2ccc(OCCCO)cc2)O[C@@H]1c1ccccc1CN=[N+]=[N-]`, the composite z-score worked out at 1.29.
Turning to `C=CCNC(=O)[C@@H]1[C@H]2C(=O)O[C@H](c3ccccc3)[C@H](c3ccccc3)N2[C@H](c2ccccc2OCCO)[C@@]12C(=O)N(C(=O)OCCOC)c1ccc(C#CC3=CCCCC3)cc12`, the composite z-score was determined as 1.28.
Turning to `[N-]=[N+]=NCc1ccccc1C[C@@]1(C(=O)NCCN2CCOCC2)N=C(c2ccc(OCCCO)cc2)O[C@@H]1c1ccccc1N=[N+]=[N-]`, the composite z-score worked out at 1.3.
For `O=C1OCC=C[C@H]2OC34C=CCN(c5ccc(Cl)cc5)C(=O)[C@H]3N(CCCCCO)C(=O)[C@@H]4[C@@H]12` (stereo not given in full), the composite z-score was -1.56.
Under `CN(C)C(=O)[C@]1(CCC(=O)OC(C)(C)C)N=C(c2ccc(OCCCO)cc2)O[C@@H]1c1ccccc1` stands 0.374.
